Screen size: about 96,000 compounds; fewer than 10 were called active.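 Rule for the calls: active = activation factor of at least 2 at 5 µM in the primary screen; inactive = the rest.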 Only a sample is shown.
Target: Cytochrome P450 2C19 (Homo sapiens) (UniProt P33261)
Assay: human CYP2C19 activators, primary screen, biochemical, luminescence (AID 1025);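 note: 0 = wells with 2.5 mM tranylcypromine and 1 = vehicle-only wells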
Conditions: recombinant CYP2C19, luciferin-H EGE luminescence; at 5 µM; hits give high values; 0 = fully inhibited enzyme, 1 = untreated enzyme

Chain of Cytochrome P450 2C19 (Homo sapiens) (P33261 whole entry, looked up): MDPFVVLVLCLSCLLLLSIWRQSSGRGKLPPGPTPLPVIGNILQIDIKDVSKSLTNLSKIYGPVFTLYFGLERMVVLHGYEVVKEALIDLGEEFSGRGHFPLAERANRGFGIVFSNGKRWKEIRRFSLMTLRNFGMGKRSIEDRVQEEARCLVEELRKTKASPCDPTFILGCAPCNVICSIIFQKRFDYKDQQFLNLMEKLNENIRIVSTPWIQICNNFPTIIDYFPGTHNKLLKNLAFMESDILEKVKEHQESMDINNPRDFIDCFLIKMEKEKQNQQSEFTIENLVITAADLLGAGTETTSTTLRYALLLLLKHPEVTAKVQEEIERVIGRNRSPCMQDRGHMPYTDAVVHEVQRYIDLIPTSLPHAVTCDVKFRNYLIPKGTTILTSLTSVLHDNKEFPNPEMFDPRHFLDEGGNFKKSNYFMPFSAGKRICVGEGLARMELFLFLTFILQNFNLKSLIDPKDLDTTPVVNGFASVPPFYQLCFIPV

Activation factor, inactive:
CCc1ccc(CNC(=O)C2CCCN(c3nc4ccccc4o3)C2)cc1 (stereo not drawn) 0.3, CCn1cc(C(=O)N/N=C(/C)c2ccc(F)cc2)c(=O)c2cc(F)c(N3CCCC3)cc21 0.6, O=C(Nc1cccc(-c2nc3ncccc3o2)c1)c1ccco1 0.9, COc1ccccc1NC(=O)[C@H](COCc1ccccc1)NC(=O)OC(C)(C)C 0.5, CN=C1SC(CC(=O)Nc2ccc(C(=O)O)cc2)C(=O)N1C (stereo not drawn) 1, O=C(c1ccco1)N1CCN(C(=O)C2CCCN(S(=O)(=O)c3cccc4nsnc34)C2)CC1 (stereo not drawn) 1, COc1ccc(NC(=O)Cn2c(-c3ccc(OC)cc3)cn(-c3ccc(C)cc3)c2=O)cc1 1, O=C(N/N=C/c1ccc(O)cc1)/C(=C/c1ccc([N+](=O)[O-])cc1)NC(=O)c1ccccc1 0.9, CSc1ccc(C#N)cc1NC(=O)c1cccc(Cl)c1 0.8, Cc1ccc(S(=O)(=O)N(CC(=O)NCCSC2CCCCC2)c2ccccc2F)cc1 1, CC(c1ccco1)N(C(=O)COc1ccccc1[N+](=O)[O-])c1ccccn1 (stereo not drawn) 0.6, C=CCn1c(SCC(=O)NCc2ccccc2)nnc1-c1cc(Br)ccc1O 0.1, O=C(Nc1nccs1)c1cc(S(=O)(=O)N2CCOCC2)c(Cl)cc1Cl 0.9, CC(C)CCOc1ccc(C(=O)C[N+]2(C)CCOCC2)cc1 0.9, O=C(N/N=C/C=C/c1ccccc1)C1CC1(c1ccccc1)c1ccccc1 (stereo not drawn) 1.2, COCCNC(=O)COc1ccccc1C 1, COc1ccccc1NC(=O)COc1ccc(C(=O)OCC(=O)N(C(C)C)C(C)C)cc1OC 0.4, CCCN1Cc2cccc(C(=O)Nc3ccc(S(=O)(=O)N4CCCCCC4)cc3)c2C1=O 0.8, Cc1cccc(C)c1-n1c(C)cc(/C=C2\C(=O)NN(c3ccccc3)C2=O)c1C 0.6, Cc1ccc(SCCC(=O)OCC(=O)Nc2ncc(Cl)cc2Cl)cc1 0.8, COc1ccc(NCc2nnc(SCc3ccccc3)n2-c2ccc(OC)cc2)cc1 0.1, COc1ccc(-c2cc3nc(C)c(CCC(=O)NC(C)CCc4ccco4)c(C)n3n2)c(OC)c1 (stereo not drawn) 0.7, O=C(COc1cc(Cl)c(Cl)cc1Cl)NC(=O)NC1CCCC1 1.1, CCCCCN1CC(O)=C(c2nc(-c3ccc(Cl)cc3)cs2)C1=N 0.9, Cc1ccc(-n2c(SCC(=O)NCc3ccc4c(c3)OCO4)nnc2-c2cccnc2)c(C)c1 0.7, CCCCNC(=O)CSc1nc2ccc(NC(=O)CSc3nnc(COc4ccccc4C)n3C)cc2s1 0.8, CSc1nc2ccccc2cc1/C=C(\C#N)c1ccc(Cl)cc1Cl 0.9, Cc1nnc(SCC(=O)Nc2ncc3c(n2)CC(C)(C)CC3=O)s1 1, O=C(Nc1ccc2c(c1)OCCO2)C(c1ccc(F)cc1)N1CCCCC1 (stereo not drawn) 0.4, COc1cc(C2C(C(=O)OCCC#N)=C(C)NC3=C2S(=O)(=O)c2ccccc23)cc(OC)c1OC (stereo not drawn) 0.8, CCCCN1C(=O)CC(N2CCOCC2)C1=O (stereo not drawn) 1, O=c1c2ccccc2nc2n1C1(CCCCC1)Cc1ccccc1-2 0.3, Cc1ccc(OCc2nnc(NC(=O)OCC(C)C)s2)cc1 0.9, Cc1csc(=NC(=O)c2ccccc2)n1CCO 0.5, CSC1=N/C(=C\c2ccc3c(c2)OCO3)C(=O)S1 1, CC(C)(C)c1cc2cccnc2n1Cc1cccc(F)c1 0.9, CCNC(=S)Nc1cccc(Cl)c1C 0.5, CN1CCN(c2ccc([N+](=O)[O-])c(Sc3nc4ccccc4[nH]3)c2)CC1 0.7, CC/C(C)=N/Nc1nc2sc3c(c2c(=O)[nH]1)CC(C)(C)OC3 0.6, CCC(=O)Nc1ccc(C(=O)Nc2cccc(OC)c2)cc1 1, C=CCn1c(SCC(=O)c2c(N)n(C)c(=O)n(C)c2=O)nc2sc(CC)cc2c1=O 1, COc1ccc(-c2nc3ccccc3n2CCC(C)C)cc1OC 0.4, CC(C)Oc1ccc(C(=O)NC(C)(C)CO)cc1 1, COc1ccc(C(=O)Nc2ncc3c(n2)-c2ccccc2CC3)cc1 0.9, O=C(Nc1cccc2ccccc12)c1onc2c1CCCC2 0.9, FC(F)(F)c1ccc2nnc(-c3c(Cl)cccc3Cl)n2c1 0.7, Cc1cc(C(=O)OCC(=O)Nc2ccc(F)c(F)c2)c(C)o1 0.1, Cc1nnc(SCC(=O)NC(=O)NC2CCCC2)n1N 1, Cc1ccc(-c2csc(N(Cc3ccco3)C(=O)c3cccs3)n2)cc1 0.3, O=C(c1ccccc1Oc1ccccc1)N1CCN(c2ccc(F)cc2)CC1 0.1, O=C1N=C(N2CCCC2)S/C1=C\c1cccc(Br)c1 0.4, Cc1noc(C)c1COC(=O)c1cc2ccccc2cc1O 0.1, Cc1nnc(OCC(=O)NCCC2=CCCCC2)c2ccccc12 0.4, CCOCCCNC(=O)C(NC(=O)CNC(=O)c1ccccc1)c1ccc(C)cc1 (stereo not drawn) 1.1, Nn1c(SCC(=O)NC2CCCC2)nnc1-c1ccccc1F 0.8, CCN(CC)Cc1csc2ccc(Br)cc12 0.9, CN(C)c1ccc(CNC2C3CC4CC(C3)CC2C4)cc1 (stereo not drawn) 0.2, FC(F)(F)c1cccc(-c2cc3ccccc3nc2N2CCCC2)c1 0.8, COc1ccc2[nH]c(=O)c(CNc3ccc(C)c(C)c3)cc2c1 0.8, Cn1nc(C(F)(F)F)c(C(=O)Nc2cccc(C(F)(F)F)c2)c1SCc1ccc(Cl)cc1 0.1, Cc1ccc(/C=N\n2c(-c3ccccc3)n[nH]c2=S)s1 1, CCCCCCOc1ccc(OC(=O)c2cccnc2)cc1 0.8, O=S(=O)(c1cnccc1N1CCN(/N=C/c2ccc(Br)cc2)CC1)N1CCCCC1 1.1, CCC(C)NC(=O)c1c(N)n(/N=C/c2cccs2)c2nc3ccccc3nc12 (stereo not drawn) 0.9, Cc1ccc(C(=O)N2CCN(C(=O)N3CCOCC3)CC2)cc1 0.9, Cc1cccc(NC(=O)/C(=C\c2ccco2)NC(=O)c2ccccc2)c1 0.9, CC(C)Oc1ccc(CCc2n[nH]c(=S)n2Cc2ccccc2)cc1 0.8, CCOC(=O)/C(=C\c1ccc([N+](=O)[O-])cc1)C(=O)c1cc(C(C)=O)c(Nc2ccccc2)s1 0.4, CCOc1cccc(SCc2noc(C(=O)NC(C)C)c2C(=O)O)c1 0.9, Cc1cccc(C(=O)NCCCN2CCCC2=O)c1 0.8, COc1ccc(C(=O)NNC(=O)c2cnccn2)cc1[N+](=O)[O-] 0.9, Cc1cc(=O)[nH]c(SCc2cccc(F)c2)n1 0.9, COc1ccc(NC(=O)/C(Cl)=C(/Cl)S(=O)Cc2ccc(C)cc2)cn1 (stereo not drawn) 0.7, COc1ccc(/C=C2\CCCC3C2=NN(C(=O)c2scnc2C)C3c2ccc(OC)cc2)cc1 (stereo not drawn) 0.7, Cc1ccccc1-n1nc(C)c2cc(C(=O)NC3CC3)sc21 0.4, Cc1onc(-c2c(Cl)cccc2Cl)c1C(=O)c1c[nH]c(C(=O)NC2CC2)c1 1, Cc1cccc(C(=O)Nc2ccc(C(=O)/C=C/c3cccs3)cc2)c1 1, CCOc1ccc(S(=O)(=O)NCCSc2ccccc2)cc1 0, CN(C)S(=O)(=O)c1ccc(N2CCCC2)c(C(=O)NCc2ccccc2)c1 0.4, COc1ccc(C(=O)Nc2nc(-c3ccc(OC)cc3)c(-c3ccc([N+](=O)[O-])cc3)s2)cc1 0.9, Cc1nn(Cc2ccccc2Cl)c(C)c1NC(=O)Cn1nc([N+](=O)[O-])c(Cl)c1C 1, COC(=O)Nc1sc2nc(C)cc(C)c2c1-n1cccc1 0.8, CCCc1nnc(NC(=O)c2cccs2)s1 0.9, O=C1Nc2ccc(Br)cc2/C1=N/N=C/C1=C(N2CCOCC2)C(=C\c2ccccc2)/CC1 1, O=C(N/N=C\c1cccc(Br)c1)c1ccccc1-n1cccc1 0.3, CC(=O)N1Cc2ccccc2CC1C(=O)O (stereo not drawn) 1.2, O=C(c1cccc(N2CCCC2=O)c1)N1CCOCC1 1.1, Cc1nn(CCOc2ccccc2)c(=O)n1-c1ccccc1F 0.5, O=C(NCc1ccccc1)[C@@H]1CSC2c3ccccc3C(=O)N21 (stereo partly drawn) 0.2, N=c1ccn(CC(=O)NC(N)=O)c2ccccc12 1.1, CCC(=O)c1c[nH]c(C(=O)NCC2CCCO2)c1 (stereo not drawn) 1, COc1ccc(Nc2nc(Cl)nc(NCc3ccco3)n2)cc1 1, CN(C)/C=C/C(=O)c1ccccc1F 1.1, C=CCn1c(Cn2nnc3ccccc32)nnc1SCC(=O)N/N=C/c1cc(Br)cc(OC)c1O 0.8, COC(=O)CCSc1cc([N+](=O)[O-])cc2c1c(C1OCCS1)nn2-c1ccccc1 (stereo not drawn) 0.9, NC(=O)c1nsc(C(=O)N(CC(=O)NCc2ccc(F)cc2)Cc2ccco2)c1N 0.8, CCNC(=O)NC(=O)C(C)OC(=O)c1cc(S(=O)(=O)N2CCCCCC2)ccc1OC (stereo not drawn) 0.3, CCOC(=O)c1c(-c2ccccc2)csc1NC(=S)NC(=O)c1ccccc1 1.1

From PubChem BioAssay AID1025 (Sanford-Burnham Center for Chemical Genomics, 2008)
